12-LOX inh = blocks human arachidonate 12S-lipoxygenase | purified 12hLO, xylenol orange hydroperoxide absorbance | Potency, µM (doses to about 108 µM), without a hit: top-dose activity change, negative = inhibition, usual class: inhibitors | 580,000 tested, 1.1% active | AID 1671190; note: potency is the fitted concentration of half-maximal effect
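Purified human 12hLO at 150 nM in 25 mM Hepes, 0.01% Triton X-100, pH 7.0, preincubated 15 min at room temperature with compound. Reaction started with 40 uM arachidonic acid, 30 min at room temperature. Hydroperoxide measured by Fe-xylenol orange, 573/405 nm absorbance ratio.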
TDP1 cell CPT = growth inhibition of DT40 Tdp1-/-;hTDP1 cells with camptothecin (screen for TDP1 inhibitors); chicken DT40 Tdp1-/-;hTDP1 cells + 20 nM CPT, ATP luminescence, 48 h; Potency, µM (doses to about 46.2 µM), for inactives: top-dose activity change, negative = growth inhibition, most hits filed as inhibitors; 420,000 tested, 12% active; note: potency is the fitted concentration of half-maximal effect; nearly all actives have a fitted effect of over 55% in size
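Cell growth measured by CellTiter-Glo luminescence after a minimum 48 h, 37 C compound exposure with 20 nM CPT in Tdp1-knockout DT40 cells stably expressing hTDP1, seeded 400/well; qHTS titration format.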
IL-1B inflam inh = inhibitors of inflammasome signaling (IL-1 beta secretion); THP-1 LPS/ATP IL-1B secretion, AlphaLISA, 16 h; active compounds read low; activity change, % at 57.5 µM; 360,000 tested, 4.7% active; in the data active = activity change below about -50%; inconclusive = mostly about -30% to -49%
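Secreted IL-1B measured by AlphaLISA bead assay after 16 h compound exposure of THP-1 cells; compounds (final up to 57.5 uM) added 1 h before LPS (250 ng/mL) and ATP (1.25 mM) stimulation; lower signal means less secretion.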
HT1080-NT tox = kills 2HG-producing HT-1080-NT fibrosarcoma cells. 360,000 tested, 1.6% active. Potency, µM (highest dose often 46.1 µM), for the others: at the highest dose activity, negative = less viability, most hits filed as cytotoxic. HT-1080-NT fibrosarcoma viability, CellTiter-Glo ATP luminescence, 48 h. AID 686970;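 note: NT is the 2HG producing partner of a matched IDH1 knockdown line; potency is the fitted concentration of half-maximal effect; 0% = DMSO-treated cells and -100% = media-only wells without cells; nearly all actives have a fitted effect of over 55% in size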
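Read-out is CellTiter-Glo luminescence after 10 minutes at room temperature, following 48 hours' compound treatment of HT-1080-NT cells (750 cells/well, RPMI, 5% FBS, 37 degrees C).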
HT1080 IDH1KD tx = kills HT-1080 cells with IDH1 knockdown. HT-1080 IDH1 knockdown viability, ATP luminescence, 48 h. Potency, µM (top dose mostly 46.1 µM), for the others: at the highest dose activity, negative = toxicity, most hits filed as cytotoxic. 360,000 tested, 2% active;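 note: potency is the fitted concentration of half-maximal effect; 0% = DMSO wells and -100% = cell-free medium wells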
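Viability of IDH1-knockdown HT-1080 fibrosarcoma cells was assessed by CellTiter-Glo after 48 h at 37 °C with titrated compound; concentration-effect curves were classified by fit quality and response size.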
TDP1 cell noCPT = qHTS for Inhibitors of human tyrosyl-DNA phosphodiesterase 1 (TDP1): qHTS in cells in absence of CPT. DT40 Tdp1-/- hTDP1 cells, no CPT, ATP luminescence, 48 h. Potency, µM (doses to about 46.2 µM), without a hit: at the highest dose activity change, negative = growth inhibition, actives largely listed as inhibitors. 420,000 tested, 15% active; note: potency is the fitted concentration of half-maximal effect; nearly all actives have a fitted effect of over 55% in size
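No-CPT arm: Tdp1-/-;hTDP1 DT40 cells (400/well) plus compounds, incubated ≥48 hr at 37 °C. Readout CellTiter-Glo luminescence.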
The depositor's hits bear a star; i = inactive; ? = inconclusive; / = no result given; ! = a repeat was not active; [ ] = remark or other dose. Only a selection was taken, and hits are over-represented in it overall. Unless noted, calls come from the whole dose curve; as a rule, active = well fitted curve in the direction sought with a large enough effect; inconclusive = small, poorly fitted or top-dose-only effect, or another doubt; inactive = no such curve, though single readings can be large; an effect the other way counts as inactive or inconclusive. Unless noted, % is set by controls: 0 for no effect and ±100 for the full control effect.

SMILES	12-LOX inh	TDP1 cell CPT	IL-1B inflam inh	HT1080-NT tox	HT1080 IDH1KD tx	TDP1 cell noCPT
O=C(NC(C(=O)N1CCCC1)C1CCN(C(=O)c2ccc3c(c2)OCO3)CC1)c1ccc(F)cc1 (configuration not stated)	21%	/	/	/	/	/
CC1(C(=O)Nc2ccc(Cl)cc2)Cc2c(-c3cccc(C(N)=O)c3)ccnc2O1 (configuration not stated)	-65%	3.7µM*	0	?	4.6µM*	5.8µM*
COC(=O)C1C(=O)C2=C(CC1C)NC(C)=C(C(=O)OCCOc1ccccc1)C2c1ccc(C)o1 (configuration not stated)	8%	23µM*	0	2%	-2%	16µM*
CCOC(=O)N1CCN(C(=O)Cn2ncc3c2-c2ccccc2OC3)CC1	22%	?	-20	0%	-3%	-12%
Cc1ccc(-c2csc(-c3ccc(O)cc3)n2)c(C)c1	58%	/	/	/	/	/
COc1ccc(/C=N/N2CCN(c3ccccc3)CC2)cc1Br	?	-19%	-55*	5%	17%	17%
COCCn1nnnc1C(c1cc2cc(C)ccc2[nH]c1=O)N1CCCCCC1 (configuration not stated)	/	-11%	-25	-9%	2%	-15%
CC(C)(CN1CCC(Cc2ccccc2)CC1)NS(=O)(=O)c1ccccc1	?	21µM*	?	-3%	-2%	?
CC[C@]12c3[nH]c4cc(-c5ccco5)ccc4c3CCN1C(=O)[C@@H](CC(=O)NCc1ccco1)C[C@@H]2C(=O)N1CCN(C(=O)C2CC2)CC1	?	16µM*	-16	-3%	-5%	16µM*
O=S(=O)(c1ccc(Br)cc1)c1cnc2ccccc2n1	-19%	26µM*	-101*	?	?	?
COc1ccc(Cl)cc1NC(=O)c1c(NCc2cccnc2)sc2c1CCC(C)C2 (configuration not stated)	?	3.7µM*	/	/	/	4.6µM*
Brc1ccc(Sc2cnc3ccccc3n2)cc1	5%	-11%	-12	17%	6%	-22%
O=C(Oc1ccc(Br)cc1C(=S)N1CCOCC1)c1ccc([N+](=O)[O-])cc1[N+](=O)[O-]	?	21µM*	-92*	?	?	?
O=S1(=O)CCOC[C@H](Cc2ccccc2)N1Cc1cccc(Cl)c1	10%	?	-4	0%	-5%	-25%
O=C(NCCN1CCN(C(=O)C(c2ccccc2)c2ccccc2)CC1)C(=O)Nc1ccccc1	-24%	?	-1	-11%	-8%	-29%
O=S1(=O)CCO[C@H]2Cc3ccccc3[C@H]2N1Cc1cccc(F)c1	2%	21µM*!	15	-3%	-1%	-4%
Cc1ccsc1C(=O)NCC(c1cccs1)N1CCOCC1 (configuration not stated)	-11%	?	36	18µM*	?	?
CCn1ccnc1CN(C)c1nccc(-c2ccc(C)nc2C)n1	7%	/	/	/	/	/
O=C(c1ccccc1)C1CCN(C(=O)C2CCC(=O)N(Cc3cccc(F)c3)C2)CC1 (configuration not stated)	0%	?	-12	-3%	-5%	-14%
O=C(N/N=C/c1cn(-c2ccccc2)nc1-c1cc2ccccc2o1)c1cccnc1	0%	3.3µM*	-222*	11%	0%	5.2µM*
C[C@H](CO)N1C[C@H](C)[C@@H](CN(C)Cc2ccc(-c3ccccc3)cc2)Oc2c(NC(=O)Nc3ccc(C(F)(F)F)cc3)cccc2C1=O	-7%	8.2µM*	23	28%	9%	?
OC(c1ccccc1)(c1nc(-c2ccc(Cl)cc2)cs1)C(F)(F)F (configuration not stated)	?	?	1	16µM*	?	?
Cc1ccccc1-c1nc2cc(NC(=O)Cc3ccc(Cl)cc3)ccc2o1	-10%	?	/	/	/	21µM*
CCCC(O)(c1ccc(OC)cc1)C(CN1CCOCC1)c1ccccc1 (configuration not stated)	-17%	?	-5	-6%	-13%	?

From PubChem BioAssay
